Test results as given in PubChem BioAssay AID1060 (Emory University Molecular Libraries Screening Center, 2008).
Measured potencies and affinities stand elsewhere. Activity calls are given as the source filed them.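 Rule for the calls: active = fitted half-inhibition concentration at or below a set limit, with percent of control there at most 60; inactive = the rest.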

biological target: Estrogen receptor beta (Homo sapiens) (UniProt Q92731); assay: ERβ–SRC-3 coactivator interaction inhibitors, confirmation, orthogonal assay, biochemical, ELISA, streptavidin-HRP readout (AID 1060); conditions: ERbeta-SRC-3 coactivator binding ELISA; series mostly up to 50 µM
Sequence (Q92731 whole entry, looked up): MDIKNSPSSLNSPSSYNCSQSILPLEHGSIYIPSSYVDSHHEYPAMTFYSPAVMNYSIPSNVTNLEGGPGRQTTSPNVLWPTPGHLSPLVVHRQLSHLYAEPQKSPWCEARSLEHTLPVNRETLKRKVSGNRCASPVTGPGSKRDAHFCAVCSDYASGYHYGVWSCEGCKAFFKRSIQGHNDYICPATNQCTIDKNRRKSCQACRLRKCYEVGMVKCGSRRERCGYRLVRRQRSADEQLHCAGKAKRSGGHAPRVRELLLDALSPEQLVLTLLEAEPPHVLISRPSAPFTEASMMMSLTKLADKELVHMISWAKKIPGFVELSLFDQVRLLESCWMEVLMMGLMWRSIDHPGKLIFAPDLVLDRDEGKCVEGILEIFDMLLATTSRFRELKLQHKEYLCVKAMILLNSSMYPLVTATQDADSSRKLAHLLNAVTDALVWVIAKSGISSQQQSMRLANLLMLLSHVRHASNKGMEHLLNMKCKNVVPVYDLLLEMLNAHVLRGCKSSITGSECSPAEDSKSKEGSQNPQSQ

outcome, inactive:
NC(=O)c1cccc2c1C(=O)N(C1CCCCC1)C2
Cc1ccc(C(=O)CSC2=C(C#N)C(c3ccco3)CC(=O)N2)c(C)c1 (stereo unspecified)
COc1ccc(CCNC(=O)c2ccc3nc(-c4ccco4)c(-c4ccco4)nc3c2)cc1OC
CCC(=O)Nc1ccc(C(=O)Cn2nc(C(=O)O)c3ccccc3c2=O)cc1
CCc1cc(=O)[nH]c(SCC(=O)Nc2ccc(C(=O)OC)cc2)n1
COc1ccccc1-c1nnc2sc(-c3cnccn3)nn12
CCC(=O)Nc1cccc(NC(C)=O)c1
COc1ccc2c(=O)c3c(=O)n(Cc4ccco4)c(-c4ccco4)nc3oc2c1
COc1ccc2nc(-c3ccco3)c(-c3ccco3)nc2c1
Cc1cc(-c2csc(N)n2)c(C)n1C
Cc1sc2ncnc(NCc3ccco3)c2c1C
Cc1cc(C)cc(OCC(=O)Nc2ccc(N3CCCC3)cc2)c1
CSc1nc2c(c(=O)[nH]1)C(c1cccs1)C1=C(CCCC1=O)N2 (stereo unspecified)
CC1CC(C(F)(F)C(F)(F)F)n2nc(C(=O)O)cc2N1 (stereo unspecified)
CCCNCC1COc2ccccc2O1 (stereo unspecified)
O=S(=O)(Nc1ncnc2sc3c(c12)CCC3)c1ccc2ccccc2c1
